In assay [1] the target is Glutathione peroxidase 1 (Homo sapiens) (UniProt P07203). Briefly: Primary qHTS Assay for Inhibitors of Recombinant Selenoprotein Glutathione Peroxidase 1 (GPX1) (AID 1845191). Further: nearly all actives have a fitted effect of over 65% in size. On activity, negative = inhibition: on the % scale 0 is the no-effect control and ±100 the full control effect. In a few lines: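 NADPH consumption tracked by fluorescence at 340/450 nm between t=0 and t=15 min, room temperature. Final mix: 10 nM GPX1, 100 nM glutathione reductase, 1 mM GSH, 0.5 mM NADPH, 0.5 mM cumene hydroperoxide, 0.01% BSA; 30 min compound–enzyme preincubation.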
Sequence of Glutathione peroxidase 1 (Homo sapiens) (P07203 whole entry, looked up): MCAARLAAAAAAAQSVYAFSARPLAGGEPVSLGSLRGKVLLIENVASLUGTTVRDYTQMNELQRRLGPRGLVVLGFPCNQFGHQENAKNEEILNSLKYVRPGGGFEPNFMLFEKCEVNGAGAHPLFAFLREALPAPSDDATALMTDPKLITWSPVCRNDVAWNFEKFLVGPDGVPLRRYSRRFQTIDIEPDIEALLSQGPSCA
(In general: qHTS replaces the single test concentration by a dilution series.)

Assay [2] concerns the target Phospholipid hydroperoxide glutathione peroxidase GPX4 (Homo sapiens) (UniProt P36969). In words: Primary qHTS Assay for Inhibitors of Recombinant Selenoprotein Glutathione Peroxidase 4 (GPX4) (AID 1845192). Further: nearly all actives have a fitted effect of over 65% in size. On activity change, negative = inhibition: series mostly up to about 50 µM; on the % scale 0 is the no-effect control and ±100 the full control effect. Summed up:
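NADPH consumption followed by fluorescence at 340/450 nm, t=0 and after 15 min at room temperature. Reaction started with cumene hydroperoxide (0.5 mM final) after 30 min compound–GPX4 preincubation; final 200 nM GPX4, 100 nM GR, 1 mM GSH, 0.5 mM NADPH.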

Assay [3] has as its target Luciferin 4-monooxygenase (Photinus pyralis) (UniProt P08659). Briefly: Primary firefly luciferase (FLuc) qHTS assay for identification of artifact compounds. (AID 1845220). Further: nearly all actives have a fitted effect of over 60% in size.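 On activity change, negative = inhibition: series mostly up to about 54 µM; plate controls were DMSO vehicle for no effect and no enzyme for full effect.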 Summed up: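 Compounds sat 15 min at room temperature with 10 uM luciferin and 10 uM ATP (pH 7.6 Tris acetate). Firefly luciferase (10 nM final) was then added, and luminescence was read 5 min later. Data normalized to no-enzyme and DMSO controls were Hill-fitted.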

A short description of assay [4]: Primary fluorescence-based thiol-reactive (MSTI) qHTS assay for identification of artifact compounds. (AID 1845221). Further: nearly all actives have a fitted effect of over 65% in size. Further: potency means the concentration at half of the fitted maximal effect.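 On activity change, negative = thiol reactive: series mostly up to about 54 µM; thiol-reactive compounds lower the probe fluorescence signal.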 In a few lines: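 Probe: MSTI 4 uM, PBS pH 7.4, 2% DMSO. Incubation 1 h, RT, light-protected. Readout fluorescence 525/598 nm.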
For assay [5], the system named is Nanoluciferase (engineered Oplophorus gracilirostris luciferase). Briefly: Primary Nanoluciferase (NLuc) qHTS assay for identification of artifact compounds. (AID 1845222).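 Further: series mostly up to about 54 µM; 0% = DMSO and -100% = no enzyme.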 Summed up: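 Luminescence from secreted NLuc (filtered, 1:55-diluted S16 cell medium) read 5 min after Nano-Glo substrate; compounds preincubated 15 min, RT. Hill fits of inhibition normalized to DMSO and no-enzyme.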

Assay [6] is described as follows: Primary redox qHTS assay for identification of artifact compounds. (AID 1845223).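 Further: 0% = DMSO and 100% = reference compound.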 Summed up:
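Redox-cycling detection via DTT (250 uM final) oxidation coupled to Amplex Red (25 uM)/HRP (250 mU/mL) in HBSS. 15 min preincubation plus 30 min after DTT, room temperature. Ex/Em 525/598 nm; 4-parameter Hill fit against DMSO and 10 uM DA3003.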

The record followed here is PubChem BioAssay (NCATS).

SMILES strings stand for the structures. A number with no mark means an inactive call. Results filed as inconclusive are left out. Calls of active or inactive are those of the source. The call rests on the fitted dose curve; in most records, active means well fitted curve in the direction sought with a large enough effect; inconclusive means small, poorly fitted or top-dose-only effect, or another doubt; inactive means no such curve, though single readings can be large; an effect the other way counts as inactive or inconclusive.

Sequence of Phospholipid hydroperoxide glutathione peroxidase GPX4 (Homo sapiens) (P36969 whole entry, looked up): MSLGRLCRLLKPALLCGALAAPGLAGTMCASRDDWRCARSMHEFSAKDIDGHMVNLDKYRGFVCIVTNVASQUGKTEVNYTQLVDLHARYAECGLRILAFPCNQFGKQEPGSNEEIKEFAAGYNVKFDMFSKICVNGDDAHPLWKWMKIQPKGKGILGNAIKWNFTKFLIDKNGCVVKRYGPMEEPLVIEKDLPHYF

As for `COc1cc(C(=O)NCC2(N(C)C)CCCC2)cc(OC)c1OCc1ccccc1`, the Potency result in assay [1], in assay [2], in assay [3], in assay [4], in assay [5] and in assay [6] was “inactive” each time.
For the compound `Nc1cccc(CNC(=O)c2ccc(Oc3ccc(OCc4cccc(F)c4)cc3)nc2)c1`, the Potency result in assay [1], in assay [2], in assay [3], in assay [4], in assay [5] and in assay [6] was “inactive” in each case.
`CN(C)CCOc1cc(NS(=O)(=O)c2c(Cl)cc(C(F)(F)F)cc2Cl)ccc1Cl`: the Potency entry in assay [1], in assay [2], in assay [3], in assay [4], in assay [5] and in assay [6] was “inactive” in each case.
As for `CCC(=C(c1ccc(OCCN2CCCC2)cc1)c1ccc(OCCN2CCCC2)cc1)c1ccccc1`, the Potency result in assay [1], in assay [2], in assay [3], in assay [4], in assay [5] and in assay [6] was “inactive” each time.
Regarding `COc1cc(-n2cnc3cc(-c4ccc(Cl)cc4)sc3c2=O)ccc1OCCN1CCCC1`, the Potency result in assay [1], in assay [2], in assay [3], in assay [4], in assay [5] and in assay [6] was “inactive” in each case.
For the compound `C=C(C)C(=O)OC1CC2(C)OC(=CC2=O)C(=C)CC2OC(=O)C(=C)C12` (centres undefined), the Potency result in assay [1], in assay [2], in assay [3], in assay [4], in assay [5] and in assay [6] was “inactive” in each case.
Regarding `C=C1CO[C@@]2(O[C@H]3CC4C5CC=C6C[C@@H](O)C[C@@H](O[C@@H]7OC[C@H](O)[C@H](O[C@@H]8OC[C@@H](O)[C@H](O)[C@H]8O)[C@H]7O[C@@H]7O[C@@H](C)[C@H](OC(C)=O)[C@@H](OC(C)=O)[C@H]7OC(C)=O)[C@]6(C)C5CC[C@]4(C)[C@@H]3[C@@H]2C)[C@@H](O)[C@H]1OC1OC(C)C(O)C(O)C1O` (some centres undefined), the results for the activity, negative = inhibition in assay [1] and in assay [5] were 0.917% [at 9.52 µM] and 1.51% [at 11.6 µM], respectively. For the same compound, the values for the outcome in assay [2] and in assay [3] were “inactive [at 9.73 µM]” and “inactive [at 11.6 µM]”, respectively. In addition, in assay [4], the activity change, negative = thiol reactive was 69.1% [at 11.5 µM]. In assay [6], the redox activity (% of DA3003) is 7.69% [at 11.5 µM].
In the case of `COc1ccc(-n2c(SCCCN3C(=O)c4cccc5cccc(c45)C3=O)nnc2-c2ccncc2)cc1`, the Potency result in assay [1], in assay [2], in assay [3], in assay [4], in assay [5] and in assay [6] was “inactive” throughout.
Take `CCOc1cc(C(C)(C)C)ccc1C1=NC(C)(c2ccc(Cl)cc2)C(C)(c2ccc(Cl)cc2)N1C(=O)N1CCN(CCCS(C)(=O)=O)CC1` (centres undefined): the Potency entry in assay [1], in assay [2], in assay [3], in assay [4], in assay [5] and in assay [6] was “inactive” each time.
Turning to `C=C(COC(=O)C(O)C(O)CN)C12OC1C1(C)C(=CC2=O)C(O)C(O)CC1C` (centres undefined), the Potency entry in assay [1], in assay [2], in assay [3], in assay [4], in assay [5] and in assay [6] was “inactive” in each case.
As to `C=C1CCC2C(C)(C(=O)O)CCCC2(C)C1CCC1=CCOC1=O` (centres undefined), the Potency entry in assay [1], in assay [2], in assay [3], in assay [4], in assay [5] and in assay [6] was “inactive” each time.
`CC(=O)O[C@@H]1[C@@H](O)[C@H](O[C@@H]2[C@@H](O)[C@@H](O)[C@H](O[C@H]3[C@H](O[C@H]4[C@H](O[C@H]5CC[C@@]6(C)C(CC[C@]7(C)C6CC=C6[C@@H]8CC(C)(C)CC[C@]8(C(=O)O)CC[C@]67C)[C@]5(C)CO)O[C@H](CO)[C@@H](O)[C@@H]4O)OC[C@@H](O)[C@@H]3O)O[C@H]2C)OC[C@H]1O` (some centres undefined): the Potency result in assay [1] and in assay [2] was “inactive” each time. Besides, the activity change, negative = inhibition in assay [3] is -4.72% [at 11.6 µM]. Moreover, in assay [4], the activity change, negative = thiol reactive is 377% [at 11.5 µM]. Moreover, the activity, negative = inhibition in assay [5] was 1.48% [at 11.6 µM]. The redox activity (% of DA3003) in assay [6] was 0.129% [at 11.5 µM].
On to `Fc1ccc2c(CCNCc3cccc(OCC(F)(F)C(F)F)c3)c[nH]c2c1`, for which the Potency result in assay [1], in assay [2], in assay [3], in assay [4], in assay [5] and in assay [6] was “inactive” in each case.
Consider `C=C1C(=O)O[C@@H]2C=C(COC(C)=O)CC/C=C(\CO)CC[C@@H]12`, for which the Potency entry in assay [1], in assay [2], in assay [3], in assay [4], in assay [5] and in assay [6] was “inactive” each time.
Consider `C=CCCN1CCC2(CC1)CN(C(=O)c1c(F)cccc1F)c1ccc(Cl)cc12`, for which the Potency entry in assay [1], in assay [2], in assay [3], in assay [4], in assay [5] and in assay [6] was “inactive” each time.
Turning to `Cc1csc2c(N[C@@H](C)CN3CCN(S(=O)(=O)c4ccc(Cl)c(Cl)c4)CC3)ncnc12`, the Potency result in assay [1], in assay [2], in assay [3], in assay [4], in assay [5] and in assay [6] was “inactive” in each case.
On to `COC(=O)c1ccc(N2CCN(C)CC2)c(NC(=O)c2cccc(OC)c2)c1`, for which the Potency result in assay [1], in assay [2], in assay [3], in assay [4], in assay [5] and in assay [6] was “inactive” throughout.
In the case of `C/C(=C/CO)CCC1C(C)CCC2C(C)(C)CCCC12C` (centres undefined), the Potency result in assay [1], in assay [2], in assay [3], in assay [4], in assay [5] and in assay [6] was “inactive” throughout.
As for `Cc1ccc(C(C)C)c(O[C@@H]2O[C@H](CO)[C@@H](O)[C@H](O)[C@H]2O)c1`, the Potency entry in assay [1], in assay [2], in assay [3], in assay [5] and in assay [6] was “inactive” in each case. Moreover, in assay [4], the Potency was 10.4 µM (active).
For the compound `COc1ccc(NC(=O)c2ccc(C(=N)N(C)C)cc2)c(C(=O)Nc2ccc(Cl)cn2)c1`, the Potency result in assay [1], in assay [2], in assay [3], in assay [4], in assay [5] and in assay [6] was “inactive” throughout.
Take `C=C(C(=O)O[C@H]1C/C(C)=C/CC/C(CO)=C/[C@H]2OC(=O)C(=C)[C@H]12)C(O)CO` (some centres undefined): the Potency result in assay [1], in assay [2], in assay [3], in assay [4], in assay [5] and in assay [6] was “inactive” throughout.
On to `COc1cc(/C=C/C(=O)NCCn2c(C(F)(F)F)cc3ccccc32)cc(OC)c1OC`, for which the Potency result in assay [1], in assay [2], in assay [3], in assay [4], in assay [5] and in assay [6] was “inactive” throughout.
For `COC1C=C(C)C(O)(CO)C2(C)CCCC(C)(C)C12` (centres undefined), the Potency result in assay [1], in assay [2], in assay [3], in assay [4], in assay [5] and in assay [6] was “inactive” in each case.
As for `Nc1nc2c(ncn2C2OC3COP(=O)(O)OC3C2O)c(=O)[nH]1` (centres undefined), the Potency result in assay [1], in assay [2], in assay [3], in assay [4], in assay [5] and in assay [6] was “inactive” throughout.
